About 83,000 compounds went through this panel and 20% of them were active in at least one assay; those are over-represented in the sample as a whole.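 Values shown are percent growth following 48 h exposure of cells in 96-well plates to a single concentration of compound; below 10 was considered active.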 The source made the active and inactive calls.
Legend:
Assay in all cases: NCI-60 one-dose screen, 48 h (100 = growth as untreated, 0 = no growth, -100 = all killed)
Conditions in all cases: 10 µM unless noted
[1] = system: HCT-15 colon
[2] = system: HT29 colon
[3] = system: SNB-75 CNS
[4] = system: SNB-19 CNS
[5] = system: U251 CNS
[6] = system: PC-3 prostate
[7] = system: SK-MEL-5 melanoma
[8] = system: UACC-62 melanoma
[9] = system: LOX IMVI melanoma
[10] = system: SK-MEL-28 melanoma
[11] = system: SK-MEL-2 melanoma
[12] = system: EKVX NSCLC
[13] = system: SN12C renal
[14] = system: UO-31 renal
[15] = system: TK-10 renal
[16] = system: ACHN renal
[17] = system: CAKI-1 renal
[18] = system: CCRF-CEM leukemia
[19] = system: MOLT-4 leukemia

Measured: growth

CO[C@@H]1[C@H](N(C)C(=O)c2ccccc2)C[C@@H]2O[C@]1(C)n1c3ccccc3c3c4c(c5c6ccccc6n2c5c31)C(=O)NC4=O
inactive: [1] 25% | [2] 42.8% | [4] 63.6% | [5] 44.3% | [6] 26.3% | [7] 40% | [8] 34.1% | [9] 31.4% | [10] 83.1% | [11] 55.1% | [12] 27.9% | [13] 33.4% | [16] 35.4% | [18] 44.5% | [19] 32.8%
active: [3] -14.8% | [14] -35.6% | [15] -20.3% | [17] -10.8%

CCCCCN1C=C/C(=C\C(=O)N(C)c2cccc3ccccc23)c2ccccc21
inactive: [1] 101% | [2] 90% | [3] 103% | [4] 99.7% | [5] 95.8% | [6] 94.4% | [7] 98.3% | [8] 87.4% | [9] 97.8% | [10] 107% | [11] 109% | [12] 89.1% | [13] 100% | [14] 82.5% | [15] 105% | [16] 104% | [17] 89.8% | [18] 89.5% | [19] 99%

CCOC(=O)N1CCN(CCCCl)CC1
inactive: [1] 105% | [2] 107% | [3] 102% | [4] 97.6% | [5] 95.6% | [6] 102% | [7] 101% | [8] 93.5% | [9] 99.5% | [10] 106% | [11] 103% | [12] 98.2% | [13] 99% | [14] 89.5% | [15] 92.1% | [16] 97.4% | [17] 101% | [18] 110% | [19] 98.7%

FC(F)(F)c1cccc(Oc2ccc(Nc3ncnc4ccc(OCCCN5CCOCC5)cc34)cc2Cl)c1
inactive: [3] 75.2% | [4] 61.1% | [5] 40.3% | [6] 49.1% | [7] 59.2% | [8] 76.1% | [10] 21.3% | [11] 82.7% | [12] 32.7% | [13] 39.6% | [14] 21.6% | [15] 46% | [16] 23.9% | [17] 35.6% | [19] 34.3%
active: [1] -40.4% | [2] 5% | [9] -36% | [18] -16.4%

CC(=O)OC1CCC2(C)C(CCC3C4CC=C(C(C)=O)C4(C)OC(=O)CC32)C1 (stereo unspecified)
active: [1] 5.27% | [2] -59.4% | [9] -19.9% | [10] 4.51% | [15] -20.2% | [16] 7.04% | [18] -27.5% | [19] -37.1%
inactive: [3] 95% | [4] 94.6% | [5] 54.8% | [6] 73.2% | [7] 54.7% | [8] 37.8% | [11] 17.7% | [12] 87.2% | [13] 57.8% | [14] 21.3% | [17] 39.4%

COc1ccc(/C=C/C(=O)c2ccc(Nc3ncnc4ccccc34)cc2)cc1OC
inactive: [1] 75.9% | [2] 13.9% | [3] 92.2% | [4] 79.1% | [5] 54.1% | [6] 65.4% | [7] 91.9% | [8] 87.1% | [9] 44.2% | [10] 98.1% | [11] 124% | [12] 78.3% | [13] 88.5% | [14] 71.2% | [15] 98.8% | [16] 88.8% | [17] 75.6% | [18] 49.7% | [19] 48.2%

Cc1cc2cc3cc(C)c(N)cc3[n+](C)c2cc1N
inactive: [1] 31.8% | [3] 38.3% | [4] 11.6% | [7] 18.4% | [8] 33% | [10] 21.7% | [12] 14.3% | [14] 14% | [15] 16.2% | [16] 28.5% | [17] 52.7% | [18] 18.8%
active: [2] -16.8% | [5] 6% | [6] 8.84% | [9] -4.56% | [11] -21.9% | [13] 8.73% | [19] 5.32%

BrC(Br)(Br)c1cnc2ccccc2n1
inactive: [1] 31.7% | [3] 102% | [4] 67.9% | [5] 50.3% | [6] 62.3% | [7] 73.9% | [8] 61.4% | [9] 30.6% | [10] 53.5% | [11] 90.2% | [12] 70.4% | [13] 71.6% | [18] 23.2%
active: [2] -65.1% | [14] -51.1% | [15] -57.9% | [16] -51.6% | [17] -29.7%
